PAX8 reporter: inhibitors of PAX8-driven TPO luciferase reporter, primary screen, RMG-I cells, single concentration; AID 652154, 2013; SteadyGlo, 24 h; 1.2% of 360,000 active; inhibition, % at 12.6 µM;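 active = mean replicate inhibition at least 60% with every replicate also reaching 60%; inconclusive = only one of the two criteria is met; inactive = mean below 60% and not all replicates reaching 60%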;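 also: luciferase light reporting Pax8 driven TPO promoter activity; plate controls were median of neutral control wells for no effect and mitoxantrone controls for full effect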
HIV Env fusion: inhibitors of HIV-1 Env-driven cell-cell fusion, primary screen, HeLa-JRFL effector, CEM21 target cells, luciferase; inhibition, % at 12.3 µM; 1.1% of 360,000 active; AID 651610, 2012;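 active = mean replicate inhibition score of at least 50 and every replicate individually at or above 50; inconclusive = only one of the two criteria met; inactive = mean below 50 and not all replicates reaching 50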;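 also: 0% = plate neutral controls and 100% = maraviroc near 300 nM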
F508del corr: F508del CFTR correction, initial screen, CFBE line, single point; AID 720511, 2013; 0.36% of 350,000 active; activity (quench increase), % at 7.58 µM; CFBE cells, YFP halide quenching; stimulated with forskolin plus potentiator P3; % fluorescence drop versus neutral controls;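 active = mean added fluorescence quench of at least 8% versus neutral control, with both replicates also reaching 8%; inconclusive = only one of the mean or replicate conditions met; inactive = mean below 8% and not both replicates reaching 8%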;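 also: cells transiently co-express mutant CFTR-F508del with the halide-sensitive YFP; corrector assay measuring rescue of mutant channel to the surface after 24 h compound exposure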
FXN GAA850 act: FXN promoter activators, primary screen, cell-based, luciferase luminescence, HEK293 lucGAA850; AID 540364, 2011; 0.56% of 360,000 active; activation, % at 6 µM; HEK293 lucGAA850 FXN promoter luciferase reporter, 24 h; percent of 10 µM SAHA response;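 active = activation above the average of all compounds screened plus 3 SD, cutoff fixed separately per campaign, cut at about 7.5% in these data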;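 also: 0% = DMSO wells and 100% = 10 µM SAHA wells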
EWS-Fli block: EWS/Fli-driven NR0B1 reporter inhibitors, primary screen, A673 cells, NR0B1 luciferase, luminescence, MLPCN library | viability-normalised | inhibition, % at 12.6 µM | 0.67% of 350,000 active;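 active = mean inhibition of at least 50% after viability correction, with every replicate also passing that limit; inconclusive = mean reaches 50% but only one of two replicates passes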;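 also: firefly luciferase signal divided by Alamar Blue viability fluorescence both relative to DMSO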
DNA binder FP: DNA binders by acridine orange displacement, dose response, counter-screen for EWS/Fli inhibitor project, biochemical, fluorescence polarization, cherry-pick | shares compounds with EWS-Fli block | salmon sperm DNA acridine orange fluorescence polarization | AC35, µM (highest dose often 68 µM), for the others: at the top dose activity change, negative = DNA binding | 2% of 640 active | AID 720586, 2013;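 active = fitted curve reaches a 35% signal fall AC35 below twice the sample's top valid tested dose, actives reach about 48 µM in these data; inactive = the rest, including activity in the rising direction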;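 also: lower polarization ratio signals compound binding to DNA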
* hit, by the source's call; ? = inconclusive; / = no result given; ! = repeats disagree; [ ] = dose if it differs, or a comment. Most compounds without a hit are left out; they make up all but 2.5% or so of the library.

SMILES	PAX8 reporter	HIV Env fusion	F508del corr	FXN GAA850 act	EWS-Fli block	DNA binder FP
COc1ccc(S(=O)(=O)N2CC[C@@H]3[C@H](CO)Nc4ccc(-c5ccc(C#N)cc5)cc4[C@@H]32)cc1	51	/	?	/	57*	5%
Cc1ccc(Cl)cc1NC(=O)Cn1cc(C(F)(F)F)cc(Cl)c1=O	9	18	/	-1	76*	4%
CCN1[C@@H]2c3ccc(-c4cccc(F)c4)c(=O)n3C[C@@H]2[C@@H](CO)[C@@H]1C(=O)NCCCN(C)C	/	/	-2	/	9	/
COc1ccc(C/C(N)=N/OC(C)=O)cc1OC	10	-14	/	1	83*	-5%
COc1ccc2c(c1)OC[C@H]1[C@H]2N2C(=O)c3cc(F)ccc3NC(=O)[C@@]2(C)[C@H]1c1ccccc1	2	-1	2	-6	2	/
O=C(C[C@@H]1C[C@H]2c3cc(NS(=O)(=O)c4ccc(F)cc4)ccc3O[C@H]2[C@H](CO)O1)NCc1ccc(-c2ccccc2)cc1	88*	-171[16.7 µM]	-5	/	56*	0%
CC(=NNc1ccc2ccccc2n1)c1ccccc1O	32	18	3	-3	74*	-15%
CCC(=O)N1Cc2cc(C(=O)NCCOC)nc(-c3cccc(-c4ccc(C#N)cc4)c3)c2[C@@H]1CCO	1	/	1	/	/	/
COc1ccc(S(=O)(=O)N2CC[C@@H]3[C@@H](CO)Nc4ccc(-c5ccc(C#N)cc5)cc4[C@@H]32)cc1	63*	/	9.7*	/	60*	-9%
CN1C(=O)c2cc(NC(=O)c3ccc(C(F)(F)F)cc3)ccc2OC[C@@H]2O[C@@H](CC(=O)NC3Cc4ccccc4C3)CC[C@H]21	39	-88[16.7 µM]	2	/	54*	0%
CC(C)NC(=O)NCC[C@H]1CC[C@@H](NS(=O)(=O)c2ccccc2)[C@@H](CO)O1	/	/	-1	/	8	/
C[C@H](CO)N1C[C@H](C)[C@H](CN(C)C(=O)C2CC2)Oc2cc(C3=CCCCC3)ccc2S1(=O)=O	/	26[16.7 µM]	-5	/	4	/
COc1cccc(-c2cnc3c(c2)C(=O)N([C@@H](C)CO)C[C@H](C)[C@@H](CN(C)Cc2ccc(C(=O)O)cc2)O3)c1	5	-1[16.7 µM]	0	/	-8	/
Nc1ccc(Oc2ccccc2-c2ccccc2)cc1	23	37	-1	-12	63*	-4%
COc1ccc(N=C(NN)c2ccc3ccccc3n2)cc1	/	25	1	-9	72*	-1%
O=C1N(Cc2ccccc2)Cc2ccccc2[C@H]2OC(c3ccc(OCCCO)cc3)=N[C@@]12CCS(=O)(=O)c1ccccc1	1	-6[16.7 µM]	1	/	-6	/
Cn1ccc2cc(-c3ccc4ncnc(NCc5cccs5)c4c3)ccc21	83*	42	0	-4	51*	-13%
COc1cc(/C=C/C(=O)/C=C(O)/C=C/c2ccc(O)c(OC)c2)ccc1O	1	/	-5	2	81*	30µM*
CCS(=O)(=O)NCC[C@@H]1CC[C@@H](NC(=O)Nc2cc(Cl)cc(Cl)c2)[C@H](CO)O1	1	7[16.7 µM]	0	/	1	/
C/C=C/c1ccc([C@@H]2[C@@H](CO)N(C(C)=O)[C@@H]2CN(C)S(C)(=O)=O)cc1	1	/	-1	/	-2	/
COC(=O)c1cccc(NC(=O)NC(=O)c2ccccc2Cl)c1	30	43	3	3	86*	-13%
COCC(=O)N1[C@H](CO)[C@H](c2ccc(C#Cc3ccccc3F)cc2)[C@@H]1C#N	-9	3[16.7 µM]	-2	/	-20	/
Cc1cc2sc3ccc(C#CC4(O)CCCCC4)cc3c(=O)c2cc1C	32	65*	-3	-13	91*	5%
CO[C@@H]1CN(C)C(=O)c2cc(NC(=O)Nc3ccccc3Cl)ccc2OC[C@H](C)NC[C@@H]1C	/	-2[16.7 µM]	-3	/	1	/
COc1ccc(/C=C2\SC(=O)N(CCCC(=O)Nc3ccc(C(=O)O)cc3)C2=O)cc1	57	89*	1	-13	82*	6%
SMILES	PAX8 reporter	HIV Env fusion	F508del corr	FXN GAA850 act	EWS-Fli block	DNA binder FP
C[C@@H]1CCCCO[C@@H](CN(C)Cc2ccc(C(F)(F)F)cc2)[C@@H](C)CN([C@@H](C)CO)C(=O)c2cc(NS(=O)(=O)c3cn(C)cn3)ccc2O1	/	-20[16.7 µM]	-1	/	-1	/
CCN(C(=O)COC(=O)c1cc(-c2ccccc2)nc2ccc(Br)cc12)C1CCS(=O)(=O)C1 (centres undefined)	10	10	-1	1	4	/
O=C(N/N=C/c1cnc(N2CCCCC2)s1)c1ccc(C(F)(F)F)cc1	74*	29	-1	-2	54*	0%
O=C(Nc1ccc(F)cc1)Nc1ccc2c(c1)[C@@H]1C[C@@H](CC(=O)N3CCOCC3)O[C@H](CO)[C@@H]1O2	0	13[16.7 µM]	-4	/	7	/
CCC1=Nc2cc(C(=O)NCC3CCCO3)ccc2Sc2ccc(Br)cc21 (centres undefined)	29	-22	4	-3	55*	-22%
CC(=O)Nc1ccc(NC(=O)C2(C)Cc3c(-c4cccc(NC(C)=O)c4)ccnc3O2)cc1 (centres undefined)	18	-18	3	1	-2	/
C[C@@H]1CN([C@@H](C)CO)C(=O)c2cc(NC(=O)c3ccccc3)ccc2O[C@@H](C)CCCCO[C@H]1CN(C)C(=O)Nc1cccc2ccccc12	1	60*[16.7 µM]	2	/	71*	5%
C[C@H](CO)N1C[C@H](C)[C@H](CN(C)C(=O)NC2CCCCC2)OCCCC[C@H](C)Oc2ccc(NC(=O)Nc3ccccc3)cc2C1=O	52	-12[16.7 µM]	-4	/	13	/
O=C(C1CCCC1)N1CC(=O)N2[C@@H](CO)[C@H](c3ccc(Br)cc3)[C@@H]2C1	-6	/	-1	/	-1	/
COc1ccc(C(=O)Nc2cccc(C(=O)N/N=C/c3ccc(OC)cc3OC)c2)cc1	40	15	0	2	54*	8%
CCc1cnc(N2[C@H](C#N)[C@H](c3ccc(C#Cc4ccccc4F)cc3)[C@H]2CO)s1	49	65*[16.7 µM]	5	/	53*	-6%
N/C(=C\C(=O)c1cc(Cl)ccc1O)C(Cl)(Cl)Cl	43	-300	3	-1	62*	-5%
Cc1noc(C)c1S(=O)(=O)Nc1ccc2c(c1)C(=O)N([C@@H](C)CO)C[C@H](C)[C@H](CN(C)C(=O)CCC(F)(F)F)OCCCC[C@@H](C)O2	-8	-21[16.7 µM]	-1	/	11	/
O=C(NC[C@@H]1CC[C@H]2[C@H](CN2Cc2ccccc2F)O1)C1CC1	-24	10[16.7 µM]	-4	/	-6	/
COc1ccc(-c2cc(CNc3nc(NC(C)C)nc4cc(-c5ccccc5)sc34)on2)cc1	104*	-34	-3	-3	54*	-1%
COc1ccccc1CN(C)C[C@@H]1OCc2cn(nn2)CCCC(=O)N([C@@H](C)CO)C[C@@H]1C	/	-20[16.7 µM]	0	/	3	/
O=C(Sc1cccc2cccnc12)c1ccccc1Br	100*	28	2	-15	50*	-1%
CC(C)CC#Cc1ccc([C@@H]2[C@@H](CO)N3CCCCN(S(=O)(=O)c4ccc(F)cc4)C[C@H]23)cc1	91*	/	1	/	82*	-11%
OC(c1ccccc1)(c1ccccc1)C1CCN(CCCOc2ccc(-c3ccncc3)cc2)CC1	14	1	0	/	25	/

Compound activity: PubChem BioAssay, several laboratories
